{
  "source": "ChEMBL document CHEMBL3988442",
  "about": "“University of Dundee, Small-Polar-MMV Screening Library” (2021)",
  "data": [
    {"molecular_target": "T1, Aspartate--tRNA(Asp/Asn) ligase (Mycobacterium tuberculosis (strain ATCC 25618 / H37Rv)) (UniProt P9WFW3)", "T1 sequence (whole entry)": "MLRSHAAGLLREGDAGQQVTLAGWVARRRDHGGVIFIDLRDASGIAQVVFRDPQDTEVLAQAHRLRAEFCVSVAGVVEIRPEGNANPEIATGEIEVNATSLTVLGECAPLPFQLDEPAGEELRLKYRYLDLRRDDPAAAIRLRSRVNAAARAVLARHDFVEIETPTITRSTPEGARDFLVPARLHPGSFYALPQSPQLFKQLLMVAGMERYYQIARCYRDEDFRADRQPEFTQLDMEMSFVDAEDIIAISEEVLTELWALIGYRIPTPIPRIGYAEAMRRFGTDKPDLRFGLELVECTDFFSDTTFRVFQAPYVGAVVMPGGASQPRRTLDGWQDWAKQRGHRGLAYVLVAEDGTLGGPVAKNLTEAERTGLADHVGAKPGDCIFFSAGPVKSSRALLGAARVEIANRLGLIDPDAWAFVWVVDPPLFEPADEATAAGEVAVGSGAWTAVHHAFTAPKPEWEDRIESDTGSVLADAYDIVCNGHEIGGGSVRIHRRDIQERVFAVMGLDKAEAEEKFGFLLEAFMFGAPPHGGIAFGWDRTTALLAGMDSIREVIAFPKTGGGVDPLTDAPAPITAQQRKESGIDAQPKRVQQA", "assay": "Assay for Asp RNA synthetase-1 from Mycobacterium tuberculosis", "type": "functional", "set-up": "scale not given: direction of the effect not stated beside the values", "conditions": "30 µM", "units": {"Percent Effect": "%"}, "values": [
      {"smiles": "CCN(Cc1ccc2c(c1)OCCO2)C(=O)NCc1cc[nH]n1", "Percent Effect": 3.66},
      {"smiles": "CC(C)N1CCC(Cc2cncc(-c3ccccc3C(=O)O)n2)CC1", "Percent Effect": 1.34},
      {"smiles": "CCCn1[nH]cc/c1=N\\C(=O)CN1CCn2c(nnc2C2CC2)C1", "Percent Effect": -2.17},
      {"smiles": "CC(Cn1ccnc1)NC(=O)NCCc1ccc2c(c1)OCCO2", "note": "(stereo not given)", "Percent Effect": -0.516},
      {"smiles": "CCOc1ncccc1NC(=O)NC1CCCN(c2ncccn2)C1", "note": "(stereo not given)", "Percent Effect": 0.879},
      {"smiles": "CN(C)C(=O)CCCNC(=O)C(c1cccc(F)c1)N(C)C", "note": "(stereo not given)", "Percent Effect": -1.57},
      {"smiles": "COCC(=O)N1CC[C@@H]2O[C@@H](COCc3csc(C)n3)CC[C@@H]21", "Percent Effect": 7.78},
      {"smiles": "O=C(NCc1ccccn1)N(Cc1ccc(F)cc1F)C1CC1", "Percent Effect": -1.6},
      {"smiles": "CN(C)c1cc(C(=O)NCCc2nnc(-c3ccco3)[nH]2)ccn1", "Percent Effect": -1.56},
      {"smiles": "O=C(O)c1c[nH]c2cc(NS(=O)(=O)c3cccc(Cl)c3F)ccc12", "Percent Effect": 2.61},
      {"smiles": "O=C(NCc1nnc2n1CCCC2)N1CCc2ccccc2C1", "Percent Effect": 1.56},
      {"smiles": "CN(CCC#N)C(=O)CN1CCCC1c1ccsc1", "note": "(stereo not given)", "Percent Effect": 2.1},
      {"smiles": "COC(=O)COc1nc(CC(C)C)c2c(c1C#N)CCCC2", "Percent Effect": -0.893},
      {"smiles": "Cc1ccc(C(=O)N2C[C@H]3CCC[C@@]3(COCc3cccnc3)C2)s1", "Percent Effect": 6.3},
      {"smiles": "O=C(NCC1CCN(Cc2ccsc2)CC1)NC1CC1", "Percent Effect": 4.04},
      {"smiles": "NC(=O)N1CCC2(CC1)CN(c1ccsc1)C(=O)CO2", "Percent Effect": 1.31},
      {"smiles": "CCn1cnnc1CNC(=O)NC(C)C(C)C", "note": "(stereo not given)", "Percent Effect": -2.43},
      {"smiles": "Cn1c(CN2CCCC2c2noc(C3CC3)n2)cc(=O)n(C)c1=O", "note": "(stereo not given)", "Percent Effect": -4.22},
      {"smiles": "CN(Cc1cnn(-c2ccccc2)n1)CC1CCCN1c1cccnn1", "note": "(stereo not given)", "Percent Effect": 1.85},
      {"smiles": "O=C(c1cccc(F)c1)N1CCN2C[C@H](OCc3cccnc3)C[C@H]2C1", "Percent Effect": -1.22},
      {"smiles": "CN(C)CCN1C(=O)CCC12CCN(C(=O)c1cccnc1)CC2", "Percent Effect": -0.637},
      {"smiles": "Cc1ccc(CC(=O)N2CC[C@@H]3CN(CCN(C)C)CCO[C@@H]3C2)cc1", "Percent Effect": 6.89},
      {"smiles": "O=C(CCc1nccs1)N1CCN(c2cccnn2)CC1", "Percent Effect": -2.05},
      {"smiles": "CCC1=N[C@@]2(CC[C@@H]3CN(CC4CC4)C[C@@H]32)C(=O)N1C", "Percent Effect": -1.79},
      {"smiles": "Cc1nc(CN2CCCn3c(nc(Cn4ccnc4)cc3=O)C2)cs1", "Percent Effect": 0.435},
      {"smiles": "c1ccc(CN2CC[C@@H]3O[C@H](COCc4ccncc4)CC[C@@H]32)nc1", "Percent Effect": -0.574},
      {"smiles": "CC(C)NC(=O)C1CN(C(=O)Nc2ccccc2)CC12CCOCC2", "note": "(stereo not given)", "Percent Effect": 12.7},
      {"smiles": "Cn1cc(CNCCOc2ccc(F)c(F)c2)c(-c2cccnc2)n1", "Percent Effect": 7.32},
      {"smiles": "CN(C)CC(=O)N1CCC2(CC1)CN(c1ccsc1)C(=O)CO2", "Percent Effect": 5.4},
      {"smiles": "CN1CCOC(CNC(=O)CCCOc2ccccc2F)C1", "note": "(stereo not given)", "Percent Effect": -5.14},
      {"smiles": "O=C(Nc1cnn(CCN2CCOCC2)c1)c1ccccc1O", "Percent Effect": -0.989},
      {"smiles": "COCCn1ccc(NC(=O)Nc2ccc(C(N)=O)c(F)c2)n1", "Percent Effect": 2.25},
      {"smiles": "c1ccc(CCCN2CC(n3cccn3)C2)cc1", "Percent Effect": -4.05},
      {"smiles": "COc1nc2c(cc1C(=O)N1C[C@H](N)C[C@H]1C(=O)NC(C)C)CCC2", "Percent Effect": -4.9},
      {"smiles": "C=C(C)C(=O)N1CCC(C(=O)c2cc(C)cnc2N)CC1", "Percent Effect": -5.78},
      {"smiles": "CCOc1ncccc1C(=O)N1CCCCC1c1nccs1", "note": "(stereo not given)", "Percent Effect": -1.77},
      {"smiles": "CCc1nccn1C1CCCN(C(=O)c2csc(NC(C)=O)n2)C1", "note": "(stereo not given)", "Percent Effect": -1.64},
      {"smiles": "COC(=O)C(c1cc(F)ccc1F)N(C)C(=O)c1csnn1", "note": "(stereo not given)", "Percent Effect": 3.92},
      {"smiles": "COCCN1CCC(CN(CC2CCCO2)C(=O)COC)CC1", "note": "(stereo not given)", "Percent Effect": -4.26},
      {"smiles": "O=C(Nc1nncs1)NC1CCOc2ccccc21", "note": "(stereo not given)", "Percent Effect": 5.22}
    ]},
    {"molecular_target": "Shiga toxin 2 (Escherichia coli O157:H7) (UniProt P09385+P09386)", "assay": "E. coli 0.157:H7 Shiga Toxin SOP - stx2 screening assay", "type": "functional", "set-up": "scale not given: direction of the effect not stated beside the values", "conditions": "30 µM", "units": {"Percent Effect": "%"}, "values": [
      {"smiles": "CCN(Cc1ccc2c(c1)OCCO2)C(=O)NCc1cc[nH]n1", "Percent Effect": 27.9},
      {"smiles": "CC(C)N1CCC(Cc2cncc(-c3ccccc3C(=O)O)n2)CC1", "Percent Effect": 6.75},
      {"smiles": "CCCn1[nH]cc/c1=N\\C(=O)CN1CCn2c(nnc2C2CC2)C1", "Percent Effect": 25.6},
      {"smiles": "CC(Cn1ccnc1)NC(=O)NCCc1ccc2c(c1)OCCO2", "note": "(stereo not given)", "Percent Effect": 2.84},
      {"smiles": "CCOc1ncccc1NC(=O)NC1CCCN(c2ncccn2)C1", "note": "(stereo not given)", "Percent Effect": -17.5},
      {"smiles": "CN(C)C(=O)CCCNC(=O)C(c1cccc(F)c1)N(C)C", "note": "(stereo not given)", "Percent Effect": -24.8},
      {"smiles": "COCC(=O)N1CC[C@@H]2O[C@@H](COCc3csc(C)n3)CC[C@@H]21", "Percent Effect": -9.07},
      {"smiles": "O=C(NCc1ccccn1)N(Cc1ccc(F)cc1F)C1CC1", "Percent Effect": 10.3},
      {"smiles": "CN(C)c1cc(C(=O)NCCc2nnc(-c3ccco3)[nH]2)ccn1", "Percent Effect": -46.4},
      {"smiles": "O=C(O)c1c[nH]c2cc(NS(=O)(=O)c3cccc(Cl)c3F)ccc12", "Percent Effect": 12.3},
      {"smiles": "O=C(NCc1nnc2n1CCCC2)N1CCc2ccccc2C1", "Percent Effect": -5.06},
      {"smiles": "CN(CCC#N)C(=O)CN1CCCC1c1ccsc1", "note": "(stereo not given)", "Percent Effect": 22},
      {"smiles": "COC(=O)COc1nc(CC(C)C)c2c(c1C#N)CCCC2", "Percent Effect": -1.99},
      {"smiles": "Cc1ccc(C(=O)N2C[C@H]3CCC[C@@]3(COCc3cccnc3)C2)s1", "Percent Effect": -7.06},
      {"smiles": "O=C(NCC1CCN(Cc2ccsc2)CC1)NC1CC1", "Percent Effect": -10.9},
      {"smiles": "NC(=O)N1CCC2(CC1)CN(c1ccsc1)C(=O)CO2", "Percent Effect": -21.1},
      {"smiles": "CCn1cnnc1CNC(=O)NC(C)C(C)C", "note": "(stereo not given)", "Percent Effect": 7.89},
      {"smiles": "Cn1c(CN2CCCC2c2noc(C3CC3)n2)cc(=O)n(C)c1=O", "note": "(stereo not given)", "Percent Effect": -7.03},
      {"smiles": "CN(Cc1cnn(-c2ccccc2)n1)CC1CCCN1c1cccnn1", "note": "(stereo not given)", "Percent Effect": 16},
      {"smiles": "O=C(c1cccc(F)c1)N1CCN2C[C@H](OCc3cccnc3)C[C@H]2C1", "Percent Effect": -4.11},
      {"smiles": "CN(C)CCN1C(=O)CCC12CCN(C(=O)c1cccnc1)CC2", "Percent Effect": -8.32},
      {"smiles": "Cc1ccc(CC(=O)N2CC[C@@H]3CN(CCN(C)C)CCO[C@@H]3C2)cc1", "Percent Effect": -3.9},
      {"smiles": "O=C(CCc1nccs1)N1CCN(c2cccnn2)CC1", "Percent Effect": 12.9},
      {"smiles": "CCC1=N[C@@]2(CC[C@@H]3CN(CC4CC4)C[C@@H]32)C(=O)N1C", "Percent Effect": 6.84},
      {"smiles": "Cc1nc(CN2CCCn3c(nc(Cn4ccnc4)cc3=O)C2)cs1", "Percent Effect": -3.23},
      {"smiles": "c1ccc(CN2CC[C@@H]3O[C@H](COCc4ccncc4)CC[C@@H]32)nc1", "Percent Effect": -18},
      {"smiles": "CC(C)NC(=O)C1CN(C(=O)Nc2ccccc2)CC12CCOCC2", "note": "(stereo not given)", "Percent Effect": -4.72},
      {"smiles": "Cn1cc(CNCCOc2ccc(F)c(F)c2)c(-c2cccnc2)n1", "Percent Effect": -38.1},
      {"smiles": "CN(C)CC(=O)N1CCC2(CC1)CN(c1ccsc1)C(=O)CO2", "Percent Effect": -4},
      {"smiles": "CN1CCOC(CNC(=O)CCCOc2ccccc2F)C1", "note": "(stereo not given)", "Percent Effect": -33.1},
      {"smiles": "O=C(Nc1cnn(CCN2CCOCC2)c1)c1ccccc1O", "Percent Effect": -13.8},
      {"smiles": "COCCn1ccc(NC(=O)Nc2ccc(C(N)=O)c(F)c2)n1", "Percent Effect": -3.67},
      {"smiles": "c1ccc(CCCN2CC(n3cccn3)C2)cc1", "Percent Effect": -12.1},
      {"smiles": "COc1nc2c(cc1C(=O)N1C[C@H](N)C[C@H]1C(=O)NC(C)C)CCC2", "Percent Effect": 12.5},
      {"smiles": "C=C(C)C(=O)N1CCC(C(=O)c2cc(C)cnc2N)CC1", "Percent Effect": -12},
      {"smiles": "CCOc1ncccc1C(=O)N1CCCCC1c1nccs1", "note": "(stereo not given)", "Percent Effect": 2.91},
      {"smiles": "CCc1nccn1C1CCCN(C(=O)c2csc(NC(C)=O)n2)C1", "note": "(stereo not given)", "Percent Effect": -11.1},
      {"smiles": "COC(=O)C(c1cc(F)ccc1F)N(C)C(=O)c1csnn1", "note": "(stereo not given)", "Percent Effect": -19.1},
      {"smiles": "COCCN1CCC(CN(CC2CCCO2)C(=O)COC)CC1", "note": "(stereo not given)", "Percent Effect": -0.207},
      {"smiles": "O=C(Nc1nncs1)NC1CCOc2ccccc21", "note": "(stereo not given)", "Percent Effect": -45.8}
    ]}
  ]
}
